Sampled rows, rich in hits. Any-hit rate of the full collection: about 4.1%.
hgDAF-12 ag = agonists of H. glycines DAF-12 nuclear receptor; AID 687014; HEK293 GAL4-hgDAF12 UAS-luciferase reporter, agonist luminescence; normalized to butyrate control; activation, % at 6.8 µM; 370,000 compounds, 1.8% hits;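 active = activation above a cutoff set at the mean of all screened compounds plus 3 SD, cut at about 10% in these data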;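 note: 0% = DMSO wells and 100% = sodium butyrate wells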
DAX1 inh-1 = inhibits human nuclear receptor DAX1; HEK293 Gal4-DAX1 luciferase reporter, luminescence; inhibition, % at 6.75 µM; 340,000 compounds, 0.99% hits; AID 504766;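 active = inhibition above the mean over all tested compounds plus 3 SD, cut at about 4.2% in these data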;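 note: 0% = DAX1-transfected cells with DMSO and 100% = empty-vector control cells with DMSO; inhibition shows as a rise in luminescence from relieved DAX1 repression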
DAX1 inh-2 = DAX1 (NR0B1) inhibition, primary screen. HEK293T StAR-luciferase reporter, SF-1/DAX-1 repression relief. 370,000 compounds, 1.1% hits. inhibition, % at 6.8 µM;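 active = inhibition above the mean over all tested compounds plus 3 SD, cut at about 3.6% in these data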;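 note: 0% = DAX-1 cells with DMSO and 100% = cells lacking DAX-1 with DMSO; higher inhibition means more luminescence from relief of DAX-1 repression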
ssDAF12 agonist = activators of S. stercoralis DAF-12 nuclear receptor | activation, % at 6.8 µM | 370,000 compounds, 1% hits | HEK293 ssDAF-12/GRIP1 lit1-tk-luc reporter, luminescence; % of 3 µM dafachronic acid response;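 active = activation above the mean over all tested compounds plus 3 SD, cut at about 0.9% in these data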;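 note: 0% = DMSO-only wells and 100% = 3 µM delta7-dafachronic acid wells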
hcDAF-12 act = activators of H. contortus DAF-12 nuclear receptor; HEK293 hcDAF-12 lit1-tk-luc reporter, luminescence; 0% DMSO, 100% Δ7-dafachronic acid; AID 652067; 370,000 compounds, 1.4% hits; activation, % at 6.8 µM;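 active = activation above the mean of all tested compounds plus 3 SD, cut at about 5.5% in these data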;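 note: 100% = response to 3 µM Δ7-dafachronic acid high control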
LXR ag = counter-screen for hcDAF-12 agonists: agonists of human LXR-beta | shares compounds with hcDAF-12 act | HEK293 Gal4-LXR tk-luc reporter, luminescence, 24 h; normalized: DMSO 0%, positive control 100% | activation, % at 6.8 µM | 3,400 tested, under 10 active | AID 743027;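 active = mean percent activation of the reporter above a cutoff set as the average over tested compounds plus their standard deviation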
Target sequence (P55055 whole entry, looked up, the tested form may be a part): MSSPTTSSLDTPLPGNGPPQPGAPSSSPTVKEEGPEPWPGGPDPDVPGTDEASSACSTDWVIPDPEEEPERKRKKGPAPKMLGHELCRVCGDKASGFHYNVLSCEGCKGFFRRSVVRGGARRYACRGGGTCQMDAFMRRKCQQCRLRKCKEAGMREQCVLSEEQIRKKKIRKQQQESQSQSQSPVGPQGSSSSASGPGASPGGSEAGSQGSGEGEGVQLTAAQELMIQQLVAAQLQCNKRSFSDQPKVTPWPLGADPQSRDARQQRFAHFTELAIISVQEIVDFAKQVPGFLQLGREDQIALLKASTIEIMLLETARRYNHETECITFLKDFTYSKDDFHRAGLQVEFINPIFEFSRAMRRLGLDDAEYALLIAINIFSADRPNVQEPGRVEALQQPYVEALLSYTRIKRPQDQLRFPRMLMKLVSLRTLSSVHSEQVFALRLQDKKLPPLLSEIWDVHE
hcDAF12 ag = confirmation of H. contortus DAF-12 agonists; HEK293 hcDAF-12 lit1-tk-luc reporter, luminescence; % of Δ7-dafachronic acid response; activation, % at 6.8 µM; AID 743032; shares compounds with hcDAF-12 act; 3,400 compounds, 61% hits;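 active = mean activation across triplicate tests above the threshold derived from the earlier primary screen, cut at about 5.5% in these data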;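 note: 0% = DMSO only wells and 100% = 3 µM Δ7-dafachronic acid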
An asterisk follows results filed as active; x = no result shown.

SMILES	hgDAF-12 ag	DAX1 inh-1	DAX1 inh-2	ssDAF12 agonist	hcDAF-12 act	LXR ag	hcDAF12 ag
COC(=O)c1cn(-c2ccc3c(c2)[C@]2(CC(=O)N(C)C2c2ccccc2)C(=O)N3CC(C)C)nn1 (stereo not given in full)	4	x	0	-1	1	x	x
Nc1cccc(O)c1	-2	0	0	-1	-1	x	x
Cc1cccc(C(=O)NNC(=O)c2ccc(Cl)cc2)c1O	5	1	2	0	7.1*	0	5.9*
O=C(Nc1nc2c(s1)CCCC2)c1cccs1	10	-2	3	1	9.5*	1	6.1*
COC(=O)C1CN(Cc2ccc(OC)cc2)CCS(=O)(=O)N1Cc1ccc(Cl)cc1 (stereo not given)	-3	x	-1	-1	-2	x	x
COCCCN1C(=O)[C@H](CC(=O)NCc2ccc(OC)c(OC)c2)[C@]2(C(=O)OC)CCCCC=C12	0	x	0	-1	4	x	x
CC(C)(C)NC(=O)C(c1ccc(O)cc1)N(Cc1ccco1)C(=O)Cn1nnc(-c2cccs2)n1 (stereo not given)	-2	-1	0	-1	8.2*	0	0
C/C(CC(=O)Nc1cc(C)cc(C)c1)=N\NC(=O)c1ccccn1	11*	2	3	0	7.4*	0	0
Cc1noc(C(=O)Nc2cc(Cl)ccc2O)c1Cl	0	0	0	0	7.4*	0	5
CC(NCC(=O)NCCc1ccc(S(N)(=O)=O)cc1)c1ccc(F)cc1 (stereo not given)	2	1	1	0	1	x	x
Cc1cc(Br)cn2c(Cc3ccccc3C(F)(F)F)c(-c3ccc(F)cc3)nc12	-1	x	-1	0	0	x	x
N#Cc1ccc(OCCCN2CCC(C(O)(c3ccccc3)c3ccccc3)CC2)cc1	-2	x	1	-1	-1	x	x
Cc1ccc2[nH]c(-c3ccccc3)cc(=O)c2c1	5	1	3	3.5*	13*	1	5
CC1(C)Cc2cccc(OCC(=O)NCCc3ccc(S(N)(=O)=O)cc3)c2O1	3	0	1	-2	-2	x	x
O=Cc1ccc(-n2cc(C=O)c3ccccc32)cc1	-2	-1	0	0	0	x	x
COc1cccc(C(=O)N(CCN2CCOCC2)Cc2ccc(OC)c(OC)c2)c1	2	x	0	-1	0	x	x
Clc1cccc(CNc2nc(-c3ccccn3)nnc2-c2ccccc2)c1	-11	x	x	-2	-3	x	x
CC(=O)c1ccc(NC(=O)c2sc3nc(C)c(C)c(C)c3c2N)cc1	10	6.7*	2	1.2*	8.2*	1	5.8*
Cc1nc(CN(C)C(=O)c2cc(COc3c(F)cccc3F)on2)cs1	-5	2	0	-1	0	x	x
COC(=O)[C@]12C[C@H](CC(=O)NCC3CCCCC3)C(=O)N(Cc3ccco3)C1=C[C@H](COCc1ccccc1)O[C@@H]2C	1	x	-1	-1	-1	x	x
COc1ccc(S[C@]2(C(=O)N3CCCC3)CC(=O)N(c3ccccc3OC)[C@@H]2c2ccc(OC)cc2)cc1	2	x	-1	-1	-1	x	x
CCN(CC)CCCNC(=O)c1cc2c(-c3ccc(Cl)cc3)nn(C)c2s1	1	5.5*	2	0	6.6*	0	6.7*
CC1CCc2nn(CC(=O)NCCCN3CCCCC3)cc2C1 (stereo not given)	-1	1	0	-1	2	x	x
Cc1cc(NS(=O)(=O)c2ccc(NC(=O)CSc3nnc(-c4ccccn4)n3-c3ccccc3)cc2)nc(C)n1	3	x	-1	-1	-1	x	x
O=C(Nc1ccccc1Cl)C(=O)c1cn(CC(=O)N2CCOCC2)c2ccccc12	7	2	1	0	7.6*	1	8.6*
SMILES	hgDAF-12 ag	DAX1 inh-1	DAX1 inh-2	ssDAF12 agonist	hcDAF-12 act	LXR ag	hcDAF12 ag
Cc1cscc1NC(=O)/C=C/C(=O)O	1	x	0	0	6.8*	0	1
Cn1c(CC(=O)Nc2ccccc2)cc2ccccc21	9	1	0	1.0*	9.9*	0	7.6*
Cc1ccc(C(=O)Nc2ccc(-c3csc(C)n3)cc2)cc1	9	0	1	-1	0	x	x
O=C(NNC(=S)NC(=O)c1ccccc1[N+](=O)[O-])c1ccccc1Cl	4	-1	0	-1	7.2*	0	0
CCCCOCCCNC(=O)C[C@H]1C[C@@]2(C(=O)OC)C(=C[C@H](C(C)(C)C)O[C@@H]2C)N(Cc2ccco2)C1=O	0	x	-1	-2	-3	x	x
O=C(OCC(=O)c1c[nH]c2ccccc12)C1=COCCO1	9	1	3	1.0*	7.2*	1	9.9*
COc1cc(O)c(C(CC(=O)N2CCC(C)CC2)c2ccc3c(c2)OCO3)c(OC)c1 (stereo not given)	3	x	x	-2	-2	x	x
CCC(C)c1ccc(Nc2ncccc2C#N)cc1 (stereo not given)	7	1	0	0	7.7*	1	8.6*
COc1ccc2nc3oc(C(=O)N4CCC(C(N)=O)CC4)cc3cc2c1	1	1	0	-1	-2	x	x
O=C(Nc1cccc(C(F)(F)F)c1)OC1CC2CC1[C@H]1CCCCN1[C@H]2Cc1ccccc1 (stereo not given in full)	0	x	-1	-1	-1	x	x
Cc1cc(Cl)c2oc(C(=O)N(C)Cc3cc(C)[nH]n3)c(C)c2c1	-2	1	0	-1	-2	x	x
O=C(c1cc2cc(F)ccc2[nH]1)N1CCc2ccccc21	13*	5.0*	2	1.9*	16*	1	9.2*
Cc1nc2ccccn2c1C(=O)Nc1ccc(Cl)cc1	8	-1	1	-1	3	x	x
Cc1cc(OC(C)CCN2CCC(C(O)(c3ccccc3)c3ccccc3)CC2)ccc1Br (stereo not given)	6	x	-1	-1	6.8*	0	3
O=C(OCC#CCSc1nnc(-c2cccc3ccccc23)o1)c1ccc(SC(F)(F)F)cc1	0	x	x	-2	-3	x	x
Cc1cccc(/N=C/c2c(O)[nH]c3ccccc23)n1	12*	3	2	1.2*	11*	1	9.2*
COc1cccc(C(=O)O/N=C(\N)c2ccccn2)c1OC	10	1	3	0	6.6*	1	6.4*
CC(C)CNC(=O)OCc1cn(Cc2ccccc2Cl)nn1	-7	x	-1	0	-4	x	x

Screening data as filed in PubChem.
